Test results from PubChem BioAssay (NCI).
“And” between values parts separate entries of the source, which are not always exact repeats. Identical values can stand only once. About 83,000 compounds went through this panel and 20% of them were active in at least one assay; those are over-represented in the sample as a whole.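 Method: cells in 96-well plates; compound added at one concentration; 48 h incubation; percent growth measured; values under 10 scored active.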 The source made the active and inactive calls.

Assays:
Experiment in all cases: NCI-60 one-dose screen, 48 h (100 = growth as untreated, 0 = no growth, -100 = all killed)
Conditions in all cases: 10 µM unless noted
SR leukemia = test system: SR leukemia
RPMI-8226 leukemia = test system: RPMI-8226 leukemia
OVCAR-8 ovarian = test system: OVCAR-8 ovarian
OVCAR-5 ovarian = test system: OVCAR-5 ovarian
OVCAR-4 ovarian = test system: OVCAR-4 ovarian
SK-OV-3 ovarian = test system: SK-OV-3 ovarian
IGROV1 ovarian = test system: IGROV1 ovarian
HS 578T breast = test system: HS 578T breast
NCI/ADR-RES ovarian = test system: NCI/ADR-RES ovarian
OVCAR-3 ovarian = test system: OVCAR-3 ovarian

Measured: growth

O=C(O)c1cc(=O)[nH]c(=O)[nH]1
inactive: SR leukemia 104% | RPMI-8226 leukemia 98.2% and 71.6% | OVCAR-8 ovarian 102% and 76.4% | OVCAR-4 ovarian 107% and 101% | SK-OV-3 ovarian 104% and 112% | IGROV1 ovarian 103% | HS 578T breast 107% and 94.8%
107% (inactive) and -33.1% (active): NCI/ADR-RES ovarian
101% (inactive) and -23.6% (active): OVCAR-5 ovarian

O=C(c1ccccc1)C1(Br)CCCCC1
inactive: SR leukemia 149% | RPMI-8226 leukemia 98.9% | OVCAR-8 ovarian 103% | OVCAR-5 ovarian 97% | OVCAR-4 ovarian 105% | SK-OV-3 ovarian 108% | OVCAR-3 ovarian 112% | HS 578T breast 97.3% | NCI/ADR-RES ovarian 91.5%

O=S(=O)(O)c1ccc2cc(O)ccc2c1
inactive: SR leukemia 101% | RPMI-8226 leukemia 106% | OVCAR-8 ovarian 102% | OVCAR-5 ovarian 107% | OVCAR-4 ovarian 112% | SK-OV-3 ovarian 104% | IGROV1 ovarian 109% | OVCAR-3 ovarian 112% | NCI/ADR-RES ovarian 105%

O=C1c2ccccc2CN1c1ccccc1
inactive: SR leukemia 84.5% | RPMI-8226 leukemia 107% | OVCAR-8 ovarian 104% | OVCAR-5 ovarian 98% | OVCAR-4 ovarian 99.3% | SK-OV-3 ovarian 105% | IGROV1 ovarian 123% | HS 578T breast 115% | NCI/ADR-RES ovarian 105%

NCCSSC/C=C\CSSCCN
inactive: SR leukemia 107% | RPMI-8226 leukemia 94.9% | OVCAR-8 ovarian 97% | OVCAR-5 ovarian 121% | OVCAR-4 ovarian 103% | SK-OV-3 ovarian 99.8% | IGROV1 ovarian 115% | OVCAR-3 ovarian 109% | NCI/ADR-RES ovarian 107%

CCOC(=O)CN1CCC(C(=O)OCC)CC1
inactive: SR leukemia 124% | RPMI-8226 leukemia 95.8% | OVCAR-8 ovarian 106% | OVCAR-5 ovarian 104% | OVCAR-4 ovarian 108% | SK-OV-3 ovarian 99.1% | IGROV1 ovarian 122% | OVCAR-3 ovarian 117% | NCI/ADR-RES ovarian 110%

CC(C)(C)OC(=O)NCCc1ccc(N)cc1
inactive: SR leukemia 99.5% | RPMI-8226 leukemia 91.4% | OVCAR-8 ovarian 104% | OVCAR-5 ovarian 111% | OVCAR-4 ovarian 98.8% | SK-OV-3 ovarian 101% | IGROV1 ovarian 104% | NCI/ADR-RES ovarian 99.2%

CCN(CC)C(CC(=O)c1ccccc1)C(=O)c1ccccc1 (configuration not stated)
inactive: SR leukemia 29% | RPMI-8226 leukemia 86.5% | OVCAR-8 ovarian 96.6% | OVCAR-5 ovarian 113% | OVCAR-4 ovarian 93.3% | SK-OV-3 ovarian 114% | IGROV1 ovarian 110% | NCI/ADR-RES ovarian 101%

O=[N+]([O-])c1cccc(N=Cc2ccccc2)c1
inactive: SR leukemia 88.4% | RPMI-8226 leukemia 101% | OVCAR-8 ovarian 93.1% | OVCAR-5 ovarian 107% | OVCAR-4 ovarian 111% | SK-OV-3 ovarian 106% | IGROV1 ovarian 114% | NCI/ADR-RES ovarian 108%

OCc1cccc(F)c1
inactive: SR leukemia 71.1% | RPMI-8226 leukemia 113% | OVCAR-8 ovarian 85.3% | OVCAR-5 ovarian 70.7% | OVCAR-4 ovarian 113% | SK-OV-3 ovarian 91.7% | OVCAR-3 ovarian 125% | HS 578T breast 124% | NCI/ADR-RES ovarian 76.5%

CCN(CC)CCNC(=O)c1ccc(NCN2C(=O)NC(c3ccccc3)(c3ccccc3)C2=O)cc1
inactive: SR leukemia 99.5% and 113% | RPMI-8226 leukemia 104% | OVCAR-8 ovarian 99.9% and 111% | OVCAR-5 ovarian 104% and 119% | OVCAR-4 ovarian 105% and 104% | SK-OV-3 ovarian 123% and 90.9% | IGROV1 ovarian 144% and 107% | HS 578T breast 98.4% and 103% | NCI/ADR-RES ovarian 107% and 111%

OC1CCCN(Cc2ccccc2)C1 (configuration not stated)
inactive: SR leukemia 88.6% | RPMI-8226 leukemia 90.5% | OVCAR-8 ovarian 105% | OVCAR-5 ovarian 108% | OVCAR-4 ovarian 129% | SK-OV-3 ovarian 99.7% | IGROV1 ovarian 112% | HS 578T breast 118% | NCI/ADR-RES ovarian 101%

Nc1nc(=S)c2[nH]cnc2[nH]1
-20.3% (active) and 11.4% (inactive): OVCAR-3 ovarian
inactive: OVCAR-8 ovarian 12% | IGROV1 ovarian 27.3% and 36.7% | HS 578T breast 54.1%
18.2% (inactive) and -50.1% (active): NCI/ADR-RES ovarian
active: SR leukemia 5.87% and 0.643% | RPMI-8226 leukemia 1.54% and -23.5% | OVCAR-5 ovarian -30.1% | SK-OV-3 ovarian 5.43% and 6.69%

S=c1ccc2ccccc2[nH]1
inactive: SR leukemia 109% and 97.3% | RPMI-8226 leukemia 109% and 104% | OVCAR-8 ovarian 102% and 98.6% | OVCAR-5 ovarian 102% and 105% | SK-OV-3 ovarian 97.9% and 101% | IGROV1 ovarian 104% and 106% | OVCAR-3 ovarian 114% and 107% | HS 578T breast 97.7% and 103% | NCI/ADR-RES ovarian 107% and 110%

Clc1ccc2sc(-c3ccccc3)nc2c1
inactive: SR leukemia 83.1% | RPMI-8226 leukemia 97% | OVCAR-8 ovarian 87.9% | OVCAR-5 ovarian 120% | SK-OV-3 ovarian 83.6% | IGROV1 ovarian 101% | HS 578T breast 68.7% | NCI/ADR-RES ovarian 100%

O=C1C=CC(n2cc(F)c(=O)[nH]c2=O)O1 (configuration not stated)
inactive: SR leukemia 13.1% | RPMI-8226 leukemia 62% | OVCAR-8 ovarian 62.3% | OVCAR-5 ovarian 128% | SK-OV-3 ovarian 68.2% | IGROV1 ovarian 103% | OVCAR-3 ovarian 57.5% | NCI/ADR-RES ovarian 85.1%

CN(C)c1ccc(C(=N)c2ccc(N(C)C)cc2)cc1
active: OVCAR-3 ovarian -9.34% and 2.49% | NCI/ADR-RES ovarian 0.0366% and 2.94%
inactive: SR leukemia 19.9% and 10.4% | RPMI-8226 leukemia 30.6% and 25.1% | OVCAR-8 ovarian 31.5% and 31.2% | OVCAR-5 ovarian 68.1% and 65.4% | SK-OV-3 ovarian 31.1% and 31.6% | IGROV1 ovarian 35.2% and 46% | HS 578T breast 16% and 40.5%

CN(C)C(=N)N=C(N)N
inactive: SR leukemia 133% | RPMI-8226 leukemia 92.2% | OVCAR-8 ovarian 105% | OVCAR-5 ovarian 115% and 114% | OVCAR-4 ovarian 96.3% and 112% | SK-OV-3 ovarian 106% and 110% | OVCAR-3 ovarian 118% and 113% | HS 578T breast 144% | NCI/ADR-RES ovarian 105% and 111%

Cc1cc(=NO)cc(C)n1O
inactive: SR leukemia 72.5% | RPMI-8226 leukemia 103% | OVCAR-8 ovarian 111% | OVCAR-5 ovarian 117% | OVCAR-4 ovarian 106% | SK-OV-3 ovarian 104% | OVCAR-3 ovarian 104% | HS 578T breast 103% | NCI/ADR-RES ovarian 114%

O=C(c1ccncc1)c1c(Cc2ccccc2)ccc2ccccc12
inactive: SR leukemia 107% | RPMI-8226 leukemia 85.1% | OVCAR-8 ovarian 82.5% | OVCAR-5 ovarian 87.5% | SK-OV-3 ovarian 120% | IGROV1 ovarian 18% | OVCAR-3 ovarian 98% | NCI/ADR-RES ovarian 88.2%

COCCCNC1=C(C#N)C(=O)NC(c2cccs2)S1 (configuration not stated)
inactive: SR leukemia 113% | RPMI-8226 leukemia 122% | OVCAR-8 ovarian 113% | OVCAR-5 ovarian 109% | SK-OV-3 ovarian 101% | IGROV1 ovarian 119% | OVCAR-3 ovarian 118% | HS 578T breast 112% | NCI/ADR-RES ovarian 110%

N=c1sc2ccccc2n1CC(=O)O
inactive: SR leukemia 106% | RPMI-8226 leukemia 93.7% | OVCAR-5 ovarian 110% | OVCAR-4 ovarian 115% | SK-OV-3 ovarian 106% | OVCAR-3 ovarian 114% | HS 578T breast 92% | NCI/ADR-RES ovarian 108%
active: OVCAR-8 ovarian 4.81%

NNc1ncnc2cccc(Cl)c12
inactive: SR leukemia 108% | RPMI-8226 leukemia 94.9% | OVCAR-8 ovarian 95.2% | OVCAR-5 ovarian 97.5% | OVCAR-4 ovarian 114% | SK-OV-3 ovarian 94.4% | OVCAR-3 ovarian 119% | HS 578T breast 98.4% | NCI/ADR-RES ovarian 102%

COC(=O)c1nc(N)nc(C(=O)OC)c1C(=O)c1ccc(F)cc1
inactive: SR leukemia 112% | RPMI-8226 leukemia 112% | OVCAR-8 ovarian 107% | OVCAR-5 ovarian 114% | OVCAR-4 ovarian 110% | SK-OV-3 ovarian 108% | OVCAR-3 ovarian 116% | HS 578T breast 102% | NCI/ADR-RES ovarian 109%

CCC(=O)Oc1ccc(OCc2ccccc2)cc1
inactive: SR leukemia 80.9% and 97.4% | RPMI-8226 leukemia 89.6% and 90.6% | OVCAR-8 ovarian 87.7% and 69.1% | OVCAR-5 ovarian 113% and 119% | SK-OV-3 ovarian 105% and 101% | IGROV1 ovarian 92.8% and 82% | HS 578T breast 98.3% and 97.3% | NCI/ADR-RES ovarian 66.6% and 65%

CC1CCC(=O)N1c1ccc(N)cc1 (configuration not stated)
inactive: SR leukemia 93.8% | RPMI-8226 leukemia 103% | OVCAR-8 ovarian 100% | OVCAR-5 ovarian 99.9% | SK-OV-3 ovarian 99.3% | IGROV1 ovarian 101% | OVCAR-3 ovarian 108% | HS 578T breast 108% | NCI/ADR-RES ovarian 106%
